Measured values: PubChem BioAssay AID624330 (Southern Research Specialized Biocontainment Screening …, 2012)
Out of some 340,000 compounds screened, about 2,100 (0.62%) were called active.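 How the source made its calls: active means first-screen hits whose inhibition reached a set limit at any dose in the follow-up dose series; inconclusive means inhibition above the set first-screen limit but never retested; inactive means the rest.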 The list is a sample of the results. Potency and affinity values are given separately.

The molecules below were run against Rac GTPase-activating protein 1 (Homo sapiens) (UniProt Q9H0H5) (assay: MgcRacGAP GTPase-activating activity inhibitors, confirmation, biochemical, ADP Hunter fluorescence, primary and confirmatory (AID 624330;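 further: fluorescence reports GDP produced by GAP-driven GTP hydrolysis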)). Details: MgcRacGAP-stimulated Rac1 GTP hydrolysis, at 30 µM, stronger effect = higher value, GST-tagged Rac1 F28L mutant substrate.
Sequence of Rac GTPase-activating protein 1 (Homo sapiens) (Q9H0H5 whole entry, looked up): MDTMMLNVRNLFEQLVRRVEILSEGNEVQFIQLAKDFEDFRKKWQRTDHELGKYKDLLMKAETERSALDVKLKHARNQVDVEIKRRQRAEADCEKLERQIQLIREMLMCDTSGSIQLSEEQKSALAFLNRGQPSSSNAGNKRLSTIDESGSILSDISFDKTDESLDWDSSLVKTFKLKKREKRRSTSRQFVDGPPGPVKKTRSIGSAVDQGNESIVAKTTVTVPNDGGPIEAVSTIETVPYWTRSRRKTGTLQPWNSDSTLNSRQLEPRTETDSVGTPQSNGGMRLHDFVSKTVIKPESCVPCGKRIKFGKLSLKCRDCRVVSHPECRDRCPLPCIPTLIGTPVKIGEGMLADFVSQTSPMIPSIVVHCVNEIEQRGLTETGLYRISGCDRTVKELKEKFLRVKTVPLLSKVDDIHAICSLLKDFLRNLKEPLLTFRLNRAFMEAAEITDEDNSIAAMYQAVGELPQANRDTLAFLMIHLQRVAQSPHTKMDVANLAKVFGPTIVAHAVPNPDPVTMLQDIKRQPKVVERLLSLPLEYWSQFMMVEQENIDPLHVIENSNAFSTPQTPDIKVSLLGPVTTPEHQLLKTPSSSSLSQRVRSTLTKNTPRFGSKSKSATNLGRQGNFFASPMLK

inhibition, inactive:
CCOc1ccc(N=Cc2c(O)cc(C)oc2=O)cc1 30%, Cc1cccc(N=Cc2c(O)cc(C)oc2=O)c1 5.21%, CC1Cc2ccccc2N1C(=O)COc1nc2ccccc2nc1N1CCOCC1 (stereo unspecified) 0.29%, CN1/C(=C/C=N/NC(=O)c2ccc([N+](=O)[O-])cc2)C(C)(C)c2ccccc21 2.66%, Cc1ccccc1N=C/C=C1\N(C)c2ccccc2C1(C)C 4.55%, CN1/C(=C\C=N\O)C(C)(C)c2ccccc21 15.1%, CO/N=C/C=C1/N(C)c2ccccc2C1(C)C 6.44%, CN1/C(=C\C=Nc2ccc3ccccc3c2)C(C)(C)c2ccccc21 12.2%, CN1/C(=C\C=N\NC(=O)c2cccnc2)C(C)(C)c2ccccc21 4.5%, COC(=O)CCCCC(=O)C1C(=O)CC(C)(C)C(C(=O)OC)C1=O (stereo unspecified) 2.31%, CC1(C2CC(C(F)(F)F)n3nc(C(=O)O)cc3N2)CC1 (stereo unspecified) 5.89%, O=C(Nc1ccc(C(=O)N2CCCCC2)cc1)c1ccccc1Br 3.41%, COc1ccc(/C=C/C(=O)Oc2ccc(/C=N/NC(=O)c3ccccc3)cc2)cc1OC 3.85%, O=C(CN1CCN(Cc2ccccc2)CC1)N/N=C/c1cccs1 2.1%, N/C(Cc1ccc([N+](=O)[O-])cc1)=N\OC(=O)C(c1ccccc1)c1ccccc1 8.53%, NC(CSCc1ccccc1Cl)C(=O)O (stereo unspecified) -0.96%, CCc1ccc(OCC(=O)N2CC(C(N)=O)Oc3ccccc32)cc1 (stereo unspecified) 4.28%, Cc1cc2nc(/C(C#N)=C/c3ccncc3)[nH]c2cc1C 10.2%, COc1ccc(/C=C(\C#N)C(=O)c2c(C)[nH]c3ccccc23)cc1OC 10.7%, COc1cc(/C=C(\C#N)c2nc3ccccc3[nH]2)cc(Br)c1OCc1ccccc1 6.48%, COc1cc(/C=C(\C#N)c2nc3ccccc3[nH]2)cc(Br)c1OCc1ccc(F)cc1 6.53%, Cc1ccc2nc(/C(C#N)=C/c3ccccc3C(=O)O)[nH]c2c1 16%, COc1ccc(/C=C(\C#N)c2nc3ccccc3[nH]2)cc1O 18.2%, COc1cc(/C=C(\C#N)C(=O)c2c(C)[nH]c3ccccc23)cc(OC)c1OC 15.4%, COc1cc(/C=C(/C#N)c2nc3ccccc3c(=O)[nH]2)ccc1O 19.3%, O=C(CCn1cnnn1)NC1CCCN(Cc2ccccc2F)C1 (stereo unspecified) -0.5%, CN(C)c1ccc(C=NNC(=O)c2cccnc2)cc1 1.95%, CCCCN(C(=O)c1ccc2c(c1)S(=O)(=O)N=C1CCCCCN12)c1c(N)n(CCCC)c(=O)[nH]c1=O -0.05%, CC1C(=O)Nc2ccc(S(=O)(=O)NCc3ccc(Cl)cc3)cc2NC1=O (stereo unspecified) 7.58%, Cc1ccc(F)cc1NC(=O)CCOc1ccccc1 -2.1%, CCCc1cc(=O)n2nc(N3CCC(C(=O)NCc4ccco4)CC3)sc2n1 4.69%, COc1cc2c(cc1NC(=O)c1ccncc1)oc1ccccc12 14.9%, C=Cn1cc(CNC[C@H]2O[C@@H](n3ccc(N)nc3=O)[C@H](O)[C@@H]2O)c(C)n1 0.77%, COc1ccc(CCNS(=O)(=O)c2ccc(-n3cnnn3)cc2)cc1OC 4.09%, O=C(Nc1nc2ccccc2[nH]1)Nc1ccccc1F -2.47%, CCCc1ccc2oc(C(=O)N3CCCC3)c(C)c2c1 3.8%, O=C(NC1CCN(S(=O)(=O)c2ccc(F)cc2)CC1)c1cccc(F)c1 4.4%, Cc1cc2nc3ccc(N(C)C)cc3nc2cc1N 18.1%, Cc1ccc(-n2nc3cc(C)c(N)cc3n2)cc1 8.27%, CS(=O)(=O)N1CCN(c2ccccc2NC(=O)c2ccc(Cl)cc2)CC1 13.8%, O=[N+]([O-])c1c(Nc2ccc(O)cc2)cc(Cl)c2nonc12 16.8%, O=[N+]([O-])c1c(Nc2ccccc2O)cc(Cl)c2nonc12 16.1%, O=[N+]([O-])c1ccc2nonc2c1Nc1ccccc1 5.91%, O=[N+]([O-])c1ccc(Nc2ccccc2O)c2nonc12 19.7%, CC(=O)c1ccc(Nc2ccc([N+](=O)[O-])c3nonc23)cc1 4.9%, CN(C)c1cc(Nc2ccc(O)cc2)c([N+](=O)[O-])c2nonc12 13.9%, Cn1c(/N=C/c2ccccc2[N+](=O)[O-])nc2ccccc21 2.88%, CC(=O)N1CCC(N(CCN2CCOCC2)C(=S)Nc2cc(C)cc(C)c2)CC1 9.32%, Cc1ccc2cc(CN(CC(C)C)S(=O)(=O)c3cccc4nonc34)c(=O)[nH]c2c1 9.22%, CC(/C=C/C=C/c1ccccc1)=N/NC(=O)C(O)c1ccccc1 (stereo unspecified) 13.5%, C=COCCCNc1ncnc2sc(-c3ccccc3)cc12 23.7%, OCCOCCNc1ncnc2sc(-c3ccccc3)cc12 23%, O=C(NCCCN1CCCC1)c1ccc2c(c1)N(Cc1ccc(F)cc1)C(=O)c1ccccc1S2=O (stereo unspecified) 6.31%, CSc1n[nH]c(NCc2ccc(C)cc2)n1 -0.45%, CC(C)(C)c1nc(N)nc(=O)[nH]1 4.68%, Nc1nc(N)c2[nH]c(-c3ccccc3)nc2n1 6.78%, COc1cc(O)c2c(c1)COC2=O 4.96%, C=CCc1cc(OC)ccc1OCCON1C(=O)CCC1=O 8.6%, CN(C)c1cccc(C(=O)OCC(=O)NC(=O)NCc2ccccc2)c1 -0.47%, CCOC(=O)c1cnc(Nc2ccccc2)nc1C(F)(F)F 1.7%, Cc1c(N=Cc2ccc(-c3ccc(Cl)cc3)o2)c(=O)n(-c2ccccc2)n1C 3.54%, O=C(Cc1cccc(C(F)(F)F)c1)OCN1C(=O)c2ccccc2C1=O 4.25%, CCCCCC(=O)Nc1cc(S(=O)(=O)N2CCCCC2)ccc1N1CCCCC1 9.51%, CCS(=O)(=O)c1ccc(O)c(NC(=O)CCCC(=O)O)c1 13.8%, Cc1ccc(-c2nc(CS(=O)(=O)CC(=O)NCc3cccc(F)c3)c(C)o2)cc1 7.24%, CC#C[C@@H](CC)c1ccc2ccn(C)c2c1 9.11%, O=C1c2cc(CO)cc(O)c2C(=O)c2c(O[C@@H]3OC(CO)[C@@H](O)[C@@H](O)[C@@H]3O)cccc21 (stereo partly specified) 7.99%, O=C1c2c(O)cccc2C(C2OC(CO)[C@@H](O)[C@H](O)[C@H]2O)c2cc(CO)cc(O)c21 (stereo partly specified) 11.8%, Cc1ccc2c(C(=O)N3CCN(c4ccccc4)CC3)cc(-c3cccnc3)nc2c1C 6.48%, COC(=O)CC1SC(=O)NC1=Nc1ccc(OC)cc1 (stereo unspecified) 6.86%, COC(=O)CC1SC(=O)NC1=Nc1ccc(C)cc1 (stereo unspecified) 8.37%, Cc1cc(Nc2ccccc2Cl)n2nnnc2n1 2.54%, COC(=O)CSc1nc(N)c2c3c(sc2n1)C(c1ccccc1)SC(c1ccccc1)C3 (stereo unspecified) 6.76%, O=C1C(=C(O)c2ccccc2)C(=O)c2ccccc21 8.92%, O=C1C(=O)c2ccc(-c3ccccc3)cc2-c2ccccc21 7.95%, COc1ccc(N(CC(=O)Nc2ccccc2F)S(=O)(=O)c2ccc(OC)c(OC)c2)cc1 -10.3%, COc1ccc(C(=O)Nc2cccc3nc(C)ccc23)cc1OC 12.2%, Cc1ccc(C(=O)c2coc3ccc(O)c(Cl)c23)cc1 16%, CN(C)Cc1c(O)ccc2occ(C(=O)c3ccccc3)c12 6.64%, COc1ccc(NC(=O)COc2ccc3c(c2)OCO3)cc1 6.39%, COc1cccc(CN2CC(C(=O)NC3CCCCCC3)CCC2=O)c1 (stereo unspecified) 2.79%, CCN(CCNCC(O)COCc1ccc(Cl)cc1)c1cccc(C)c1 (stereo unspecified) 31.7%, CC(C)c1ccccc1OCC(O)CN(CC(O)COc1cccc2ccccc12)C(C)C (stereo unspecified) 4.64%, C=CCOc1ccc(C(=O)Nc2ncn[nH]2)cc1 4.62%, COc1ccc(NC(=O)C2CCCO2)cc1OC (stereo unspecified) 10.4%, COc1ccc([C@@H](OC)[C@@]2(Cc3ccc(O)cc3)N=C(N)N(C)C2=O)cc1 0.02%, COc1ccc(NC(=O)c2ccccc2NC(=O)C2CCCO2)cc1 (stereo unspecified) 10.5%, CC(=Nc1ccc(C)cc1)c1sc2ccccc2c1O 2.37%, CC(=Nc1ccccc1)c1sc2ccccc2c1O 19.1%, O=c1[nH]c(SCc2ccccc2)nc2ccsc12 6.38%, O=C(NCc1ccccc1)/C(=C/c1ccccc1)NC(=O)c1ccco1 2.6%, O=C(NCc1ccccc1)/C(=C\c1ccccc1)NC(=O)c1ccco1 6.99%, COc1ccc(NC(=S)N2CCNC(=O)C2CC(=O)Nc2ccc(C)cc2)cc1 (stereo unspecified) 15.2%, COc1cc(/C=N/NC(=O)CCN2CCN(c3ccccc3)CC2)cc(OC)c1OC 4.52%, O=C(CCN1CCN(C(c2ccccc2)c2ccccc2)CC1)N/N=C/c1ccc(O)cc1O 30.9%, COc1ccc(/C=N/NC(=O)CN2CCCC2)cc1 -0.98%, COc1ccc(OC)c(/C=N/NC(=O)CCN2CCN(C(c3ccccc3)c3ccccc3)CC2)c1 -2.42%, O=C(CCN1CCCCC1)N/N=C/c1ccc(Br)cc1 7.98%, COc1ccc(/C=N\NC(=O)CCN2CCN(c3ccccc3)CC2)cc1OC 7.5%, COc1ccc(Br)cc1/C=N/NC(=O)CN1CCCCC1 14.3%, NNC(=O)CCN1CCN(C(c2ccccc2)c2ccccc2)CC1 -8.98%
